Source: PubChem BioAssay (National Center for Advancing Translational Sciences (NCATS))
ASM inhibitor = inhibitors of human secretory acid sphingomyelinase. placental ASM, HMU-PC fluorogenic substrate, 60 min. Potency, µM (doses to about 57.5 µM), for the others: top-dose activity change, negative = inhibition, usual class: inhibitors. P17405. 340,000 tested, 0.006% active; further: potency means the concentration at half of the fitted maximal effect
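Steps: dispense placental human ASM, pin compound, wait 10 min at room temperature, add HMU-PC0 substrate at 9 uM final, incubate 60 min at 37 °C, add stop solution raising pH to 10, read fluorescence.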
ClpP mod = qHTS Assay for Activators of ClpP; ATP-dependent Clp protease proteolytic subunit (Bacillus subtilis (strain 168)), P80244; AID 651965, 2013; 340,000 tested, 1.9% active; Potency, µM (top dose mostly 57.5 µM), for the others: top-dose activity change, negative = active; purified B. subtilis ClpP, FRET peptide cleavage, 20 min; active means well fitted falling curve with a large enough effect; inconclusive means small, poorly fitted or top-dose-only effect; inactive means no such curve, though single readings can be large or run the other way; further: potency means the concentration at half of the fitted maximal effect; the source files actives as falling curves though it sought activators and does not explain the sign; nearly all actives have a fitted effect of over 65% in size
Target sequence (P80244 whole entry, looked up): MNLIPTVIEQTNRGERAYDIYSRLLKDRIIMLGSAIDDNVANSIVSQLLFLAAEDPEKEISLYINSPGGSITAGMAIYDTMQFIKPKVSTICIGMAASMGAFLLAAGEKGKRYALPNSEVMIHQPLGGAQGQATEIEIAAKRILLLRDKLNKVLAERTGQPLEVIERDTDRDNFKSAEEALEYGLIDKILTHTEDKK
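FRET quenching reversal measured ClpP activation: 10 microg/mL B. subtilis ClpP at pH 8 with the FRET-FV decapeptide, read at 430 nm after 320 nm excitation. The 20-min minus 0-min signal was scaled between DMSO/no-enzyme wells and ADEP (5.8 microM final).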
Mito fusion act = blocks mitochondrial division or promotes mitochondrial fusion; Potency, µM (top dose mostly 46.1 µM), inactives show top-dose growth rescue (activation), hits mostly activators; AID 485298; S. cerevisiae fusion-defective mutant growth rescue, CellTiterGlo 48 h; 320,000 tested, 0.23% active; further: potency means the concentration at half of the fitted maximal effect; % of control where 0% means no effect; nearly all actives have a fitted effect of over 45% in size
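Read-out: ATP-based luminescence (CellTiterGlo, 10 min ambient) reporting growth of fusion-defective ts yeast after 48 hours at 37C on glycerol/ethanol YPEG medium in the presence of compound.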
mIDH1 inhibitor = inhibitors of human mutant IDH1 R132H; O75874; IDH1-R132H enzyme, NADPH consumption, diaphorase/resazurin fluorescence; Potency, µM (highest dose often 76.6 µM), inactives show at the highest dose activity change, negative = inhibition, actives largely listed as inhibitors; 390,000 tested, 0.093% active; AID 602179; further: potency means the concentration at half of the fitted maximal effect; on the % scale 0 is the no-effect control and ±100 the full control effect; nearly all actives have a fitted effect of over 65% in size
Target sequence (O75874 whole entry R132H, stated change not applied): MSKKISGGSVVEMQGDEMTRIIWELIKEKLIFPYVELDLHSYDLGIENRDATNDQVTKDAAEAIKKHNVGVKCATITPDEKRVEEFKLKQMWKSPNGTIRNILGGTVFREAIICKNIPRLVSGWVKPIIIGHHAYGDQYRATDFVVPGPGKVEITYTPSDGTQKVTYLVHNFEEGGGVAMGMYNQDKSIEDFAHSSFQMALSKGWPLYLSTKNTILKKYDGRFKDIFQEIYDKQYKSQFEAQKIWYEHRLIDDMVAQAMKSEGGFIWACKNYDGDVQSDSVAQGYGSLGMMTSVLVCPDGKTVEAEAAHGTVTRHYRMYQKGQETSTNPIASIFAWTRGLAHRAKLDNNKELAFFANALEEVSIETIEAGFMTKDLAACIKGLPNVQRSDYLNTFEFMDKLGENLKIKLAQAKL
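IDH1-R132H (0.5 ug/mL) preincubated 30 min with compound, then NADPH (0.016 mM) and alpha-KG (2 mM) added; 80 min at RT, pH 7.5. Remaining NADPH coupled via diaphorase/resazurin to fluorescence (540/590 nm); concentration-response curves normalized to no-enzyme control.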
RGS4 inh = blocks human RGS4-accelerated GTP hydrolysis; Transcreener GDP fluorescence polarization, RGS4-accelerated GTP hydrolysis; Potency, µM (top dose mostly 114 µM), for inactives: at the top dose activity change, negative = inhibition, hits mostly inhibitors; P49798; 390,000 tested, 0.039% active; AID 504845; further: potency means the concentration at half of the fitted maximal effect; on the % scale 0 is the no-effect control and ±100 the full control effect; nearly all actives have a fitted effect of over 75% in size
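MLSMR compounds (23 nl, pin-transferred) preincubated 10 min at room temperature with a 500nM (2x) first reagent, then RGS4 at 900nM (2x) plus Transcreener GDP mix added; fluorescence polarization (620/688 nm) read before and after 90 min at 30 °C.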
LDHA inh = LDHA (human) enzyme inhibition; 480,000 tested, 0.15% active; activity change, % (values are at about 110 or 230 µM); AID 1347041; P00338; purified LDHA, NADH/diaphorase-resazurin fluorescence; active compounds read low; in the data active means activity change below about -30%; inconclusive means mostly about -25% to -30%;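 further: plate controls were DMSO wells for no effect and wells without enzyme for full effect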
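LDH5 2 nM; NADH 0.06 mM, pyruvate 0.2 mM; 200 mM Tris pH 7.4, EDTA, Tween-20; 5 min RT. Detection: diaphorase 0.133 mg/mL + resazurin 37 µM, fluorescence ex540/em590 at 0 and 20 min; normalized to enzyme-free and DMSO wells.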
The depositor's hits bear a star; ! = not confirmed by another sample; [ ] = another dose, or the depositor's remark. The entries come from a sample that favours hits as a whole. Unless noted, the call rests on the fitted dose curve; in most records, active means well fitted curve in the direction sought with a large enough effect; inconclusive means small, poorly fitted or top-dose-only effect, or another doubt; inactive means no such curve, though single readings can be large; an effect the other way counts as inactive or inconclusive.

Cc1ccc(Cl)cc1N1CCN(CC(=O)NC2CCCCC2)CC1 was read as LDHA inh 0.7.
CCOc1ccc(-c2nnc(SCC(=O)NCCc3ccccc3)nc2-c2ccc(OCC)c(OC)c2)cc1OC was read as ClpP mod -6.3%, mIDH1 inhibitor 16.1%, RGS4 inh -31.2% and LDHA inh 2.0.
For CN(C)c1cccc(NC(=O)c2cccc3c(-c4ccc(F)c(F)c4)coc23)c1 the results were ClpP mod 22.4µM* and LDHA inh -2.1.
Cc1cc2cc(C(c3nnnn3C3CCCC3)N(Cc3cccnc3)Cc3ccco3)c(=O)[nH]c2cc1C (stereo not given) was read as ASM inhibitor -6.3%, ClpP mod inconclusive, Mito fusion act 0.4%, mIDH1 inhibitor 2.1%, RGS4 inh inconclusive and LDHA inh 5.8.
For CC1CCCN(c2nc(-c3cccnc3)nc3scc(-c4ccccc4)c23)C1 (stereo not given) the results were ASM inhibitor 2.4%, ClpP mod 14.1µM*, Mito fusion act 23.9%, mIDH1 inhibitor -7.8%, RGS4 inh -4.1% and LDHA inh 3.7.
For COc1cc2nc(C3CCC3)nc(N3CCN(c4ccccn4)CC3)c2cc1OC the results were ASM inhibitor 3.7%, ClpP mod -9.4%, mIDH1 inhibitor inconclusive, RGS4 inh 0.5% and LDHA inh 3.3.
For COc1cccc(N=C(N)N=C(N)N)c1 the results were ASM inhibitor -10.4%, ClpP mod -0.1%, Mito fusion act 4.4%, mIDH1 inhibitor 1.0%, RGS4 inh 19.1% and LDHA inh -4.0.
Screening Cc1noc2c1C(c1ccc(N(C)C)cc1)C1=C(CC(C)(C)CC1=O)N2 (stereo not given) returned ASM inhibitor 20.4%, ClpP mod -2.8%, Mito fusion act 4.3%, mIDH1 inhibitor 6.6%, RGS4 inh -7.7% and LDHA inh 11.1.
Screening Cc1cc(=O)oc2cc(OCCSc3nnc(-c4ccccc4)o3)ccc12 returned ASM inhibitor -1.3%, ClpP mod -0.2%, Mito fusion act 1.3%, mIDH1 inhibitor -0.3%, RGS4 inh -12.1% and LDHA inh -4.2.
Nc1nc2ccccc2n1/N=C/c1ccc([N+](=O)[O-])s1 was read as ASM inhibitor -7.3%, ClpP mod -0.8%, Mito fusion act 11.2µM*, mIDH1 inhibitor 7.6%, RGS4 inh 1.7% and LDHA inh -6.4.
O=C(Cc1ccc(-c2ccccc2)cc1)Nc1ccccc1C(F)(F)F was read as LDHA inh -5.9.
Screening COc1ccc(-c2nc3cc(C)ccn3c2NCc2ccc3c(c2)OCO3)cc1 returned ASM inhibitor 64.1%, ClpP mod 28.2µM*, Mito fusion act -4.4%, mIDH1 inhibitor -0.6%, RGS4 inh 14.5% and LDHA inh -3.7.
COC(=O)C1=C(C)NC(C)=C(C(=O)OC(C)(C)CN(C)CCC(c2ccccc2)c2ccccc2)C1c1cccc([N+](=O)[O-])c1 (stereo not given) was read as Mito fusion act 0.651µM* and RGS4 inh 9.1%[56.9 µM].
O=C(O)c1ccc(-n2cccc2/C=C2\SC(=O)N(Cc3ccccc3Cl)C2=O)cc1 was read as LDHA inh -1.0.
For Cc1ccc2nc(SCC(=O)NCCc3ccccc3)nc(=O)n2c1 the results were ASM inhibitor 3.2%, ClpP mod 28.2µM*, Mito fusion act -10.9%, mIDH1 inhibitor 0.7%, RGS4 inh -1.3% and LDHA inh -8.0.
Screening Cc1cc(C)nc(SCc2nc3nc(C)cc(C)n3c2Br)n1 returned ASM inhibitor 6.3%, ClpP mod 28.2µM*, Mito fusion act -3.6%, mIDH1 inhibitor 0.0%, RGS4 inh 13.1% and LDHA inh -12.7.
Screening CC(=O)c1c(SCC(=O)Nc2ccc(F)c(F)c2)nc(=O)[nH]c1C returned LDHA inh -11.7.
O=C1CCCN1CCCN1CC(C(=O)N(CCO)Cc2ccccc2)CCC1=O (stereo not given) was read as ASM inhibitor 1.1%, ClpP mod 31.6µM*, Mito fusion act -0.2%, mIDH1 inhibitor -0.3%, RGS4 inh 7.3% and LDHA inh 0.2.
For COc1ccc(CNc2nc3nc(C)c(Cl)c(C)n3n2)cc1OC the results were ASM inhibitor -1.3%, ClpP mod -7.2%, mIDH1 inhibitor 8.7%, RGS4 inh -34.8% and LDHA inh 0.7.
Screening O=C(c1cccc(Cl)c1)N1CCN(Cc2ccc3c(c2)OCO3)CC1 returned ASM inhibitor -1.1%, ClpP mod 0.4%, Mito fusion act 4.5%, mIDH1 inhibitor 1.7%, RGS4 inh 25.5% and LDHA inh -0.8.
Screening O=C(CSc1ccc(Cl)cc1)Nc1ccc(-c2nc3ccccc3[nH]2)cc1 returned ASM inhibitor 4.9%, ClpP mod 25.1µM*, Mito fusion act -3.0%, mIDH1 inhibitor 2.4%, RGS4 inh inconclusive and LDHA inh -14.1.
For CCN(CC)S(=O)(=O)c1ccc2[nH]cc(C(=O)NCCCN3CCCCC3)c(=O)c2c1 the results were ASM inhibitor 8.2%, ClpP mod 28.2µM*, Mito fusion act -7.7%, mIDH1 inhibitor 0.9%, RGS4 inh 13.7% and LDHA inh 0.6.
For Cc1cc(C)n2c(Br)c(CN3CCCC(C)C3)nc2n1 (stereo not given) the results were ASM inhibitor 2.1%, Mito fusion act -11.3%, mIDH1 inhibitor -0.5%, RGS4 inh 8.1% and LDHA inh -6.4.
For CCN(CC(=O)NC(C)(C)C)c1nc(-c2cccs2)nc2ccccc12 the results were LDHA inh 2.9.
Screening Cc1nc(-c2nc(C(=O)NNS(C)(=O)=O)cs2)cs1 returned ASM inhibitor -1.6%, ClpP mod -0.8%, Mito fusion act -0.2%, mIDH1 inhibitor 1.8%, RGS4 inh -10.4% and LDHA inh 0.6.
Screening O=C(OCc1ccc(F)cc1)c1ccc(C2Nc3ccccc3S(=O)(=O)N2)cc1 (stereo not given) returned LDHA inh 12.1.
`CCN(CC)S(=O)(=O)c1ccc(S(=O)(=O)Nc2ccc(C(C)C)cc2)cc1` gave LDHA inh 7.4.
CN1CCN(c2nc(-c3cccnc3)nc3scc(-c4ccccc4)c23)CC1 was read as ASM inhibitor 3.2%, Mito fusion act 1.4%, mIDH1 inhibitor 2.6%, RGS4 inh 9.4% and LDHA inh 0.5.
`CCCCNC(=O)CC1N=C2c3ccccc3N=C(SCC(=O)NCc3ccccc3Cl)N2C1=O` (stereo not given) gave ClpP mod 17.8µM*, mIDH1 inhibitor -3.4%, RGS4 inh -15.0% and LDHA inh -5.2.
`COc1ccc(Cc2nc3c4c(C)c(C)n(C5CCCCC5)c4ncn3n2)cc1OC` gave LDHA inh 1.5.
`CCN(CC)c1ccc2c(C)c(CN3CCOCC3)c(=O)oc2c1` gave ASM inhibitor inactive, ClpP mod 28.2µM*, Mito fusion act 2.1%, mIDH1 inhibitor -5.4%, RGS4 inh -9.9% and LDHA inh -2.8.
For CC(=O)Nc1ccc(S(=O)(=O)N(C)c2ccccc2)cc1 the results were ASM inhibitor -0.1%, ClpP mod 0.2%, Mito fusion act 8.6%, mIDH1 inhibitor -4.7%, RGS4 inh -34.6% and LDHA inh 3.2.
